According to PubChem BioAssay:
Values without a mark were called inactive. Active and inactive are the calls of the source.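 Rule for the calls: active = normalized viability below 100% at a tested concentration; inactive = the rest.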

assay: drug combination growth inhibition, ovarian cancer – cell-based, oncology-focused library, rucaparib conditional, profiling panel (AID 1508598); conditions: patient-derived ovarian cancer cells, CellTiter-Glo viability, 144 h; at 0.0781 µM; OCI-P5x cells; with rucaparib 20 µM; active compounds read low; 100% = cells with rucaparib alone

| Compound | viability |
| --- | --- |
| N#CCNC(=O)c1ccc(-c2ccnc(Nc3ccc(N4CCOCC4)cc3)n2)cc1 | 96.9% (active) |
| Nc1nc(Nc2ccc(S(N)(=O)=O)cc2)nn1C(=O)c1c(F)cccc1F | 87.9% (active) |
| O=C(Nc1ccccc1-c1cn2c(CN3CCNCC3)csc2n1)c1cnc2ccccc2n1 | 110% |
| COc1ccc(-c2ccc3c(N4CCOCC4)nc(N4C[C@@H](C)O[C@@H](C)C4)nc3n2)cc1CO | 100% |
| CC1(C)CNc2cc(NC(=O)c3cccnc3NCc3ccncc3)ccc21 | 138% |
| COc1cc2nccc(Oc3ccc(NC(=O)Nc4cc(C)on4)c(Cl)c3)c2cc1OC | 92.2% (active) |
| N#Cc1c(NC(=O)c2cccc3ccccc23)sc2c1CCCC2 | 97.5% (active) |
| COc1ccc(-c2ccc3c(N4CCOC[C@@H]4C)nc(N4CCOC[C@@H]4C)nc3n2)cc1CO | 43.6% (active) |
| Cc1cnc(NC(=O)Nc2cc(Br)c(C)cc2OC[C@@H]2CNCCO2)cn1 | 92.1% (active) |
| COC(=O)c1ccc2c(C(=Nc3ccc(N(C)C(=O)CN4CCN(C)CC4)cc3)c3ccccc3)c(O)[nH]c2c1 | 93% (active) |
| Cc1ccc(F)c(NC(=O)Nc2ccc(-c3cccc4[nH]nc(N)c34)cc2)c1 | 103% |
